Assay [1] is described as follows: circadian clock period modulators, cell-based, LOPAC library, luminescence reporter (AID 2774).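 Further: values are relative to mean of DMSO wells on each plate.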 The conditions noted are these: circadian reporter cells, at 7 µM, actives lie on both sides.
Assay [2] relates to Hepatitis C virus NS3 helicase. The experiment in a line: HCV NS3 helicase inhibitors, primary screen, biochemical, fluorescence polarization, LOPAC1280 library (AID 687035; in the data active means inhibition above about 37%). The conditions noted are these: Purified HCV NS3 helicase, Cy5-dT15 ssDNA binding fluorescence polarization; stronger effect = higher value; concentration not given here. On the technique in general: Fluorescence polarisation rises when a labelled molecule tumbles more slowly, as on binding a larger partner.

Assay [3] can be described thus: Cy5 fluorescence quenching or enhancement artefacts, artefact control for HCV NS3 helicase inhibitor project, biochemical, LOPAC1280 (AID 687037). As to conditions: Cy5-DNA-NS3h complex fluorescence interference counterscreen.
The subject of assay [4] is Aerobactin synthetase IucA (Klebsiella pneumoniae, hypervirulent). The experiment in a line: IucA enzyme inhibition, biochemical, LOPAC library, absorbance readout (AID 1346212).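 Further: 100% = no compound wells and 0% = no enzyme wells.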 The conditions noted are these: IucA enzyme assay, absorbance (OD) readout; stronger effect = lower value;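 tested at 8 µM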.
A short description of assay [5]: sensitizers of A549 cells to miR-34 induction, primary screen, imaging, A549 dox-inducible miR-34, nuclei and caspase counts (AID 1347080;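 active means compounds whose cell count with miR-34 switched on is under 0.7 times the count with it off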). As to conditions: A549 miR-34 inducible, Hoechst nuclei count, 48 h.
Assay [6] in a line: phospholipid biosynthesis inhibitors in animal cells, primary screen, cell-based, LOPAC library, screen 4 (AID 1347384). The conditions noted are these: phospholipid biosynthesis inhibition screen, at 10 µM.
Assay [7] in a line: viability rescue of complex I mutant cybrids, primary screen, cell-based, galactose medium, ATP luminescence (AID 1645843;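 active means z-score of at least 1.8 in each of two replicates, scored against plate mean and spread of sample wells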;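 further: positive z means more ATP and so rescue of galactose-driven cybrid death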). As to conditions: complex I mutant cybrid cells, 72 h, stronger effect = higher value.
Setting [8] is: measured here: relative caspase fold change +Dox/-Dox.
Where [9] appears, read: measured here: total cells with miR-34 induction, stronger effect = lower value.
Where [10] appears, read: measured here: total cells without miR-34 induction.

The source made the active and inactive calls. Unless noted, how the calls were made is not given here.

In general, inhibition refers to the change of the read-out against control, counted positive when it falls. As a reminder, the remaining activity is the signal under treatment as a percentage of the control signal. For the molecule `CCCN(CCC)[C@H]1CCc2c(F)ccc(O)c2C1`, the period change in assay [1] is -0.075 h (inactive). Moreover, in assay [2], the inhibition is -4% (inactive). For the same molecule, the fluorescence ratio (interference) in assay [3] was 1 (inactive). For the same molecule, in assay [4], the remaining activity was 115% (inactive). The fold change in assay [5] (stronger effect = lower value) is 1.05 (inactive); in assay [5] (setting [8]), 1.11. Also, the cell count was found to be 10100 in assay [5] (setting [9]) and 9610 in assay [5] (setting [10]). Besides, the outcome in assay [6] was inactive. For the same molecule, in assay [7], the z-score is -0.33 (inactive).

On to `O=C1C=CC(=O)C=C1`, for which, in assay [1], the period change was -0.065 h (inactive). Moreover, the inhibition in assay [2] was 0% (inactive). Besides, the fluorescence ratio (interference) in assay [3] was 1 (inactive). Also, the remaining activity in assay [4] is 109% (inactive). The fold change in assay [5] (stronger effect = lower value) is 1.02 (inactive); in assay [5] (setting [8]), 1.65. Further, the cell count turned out to be 9760 in assay [5] (setting [9]) and 9540 in assay [5] (setting [10]). For the same molecule, in assay [6], the result was inactive. Also, in assay [7], the z-score is 0.205 (inactive).

As to `CCCC[N+]1(C)C2CC(OC(=O)[C@H](CO)c3ccccc3)CC1C1OC12` (stereo not given in full), in assay [1], the period change was -0.065 h (inactive). Also, the inhibition in assay [2] is -1% (inactive). For the same molecule, the fluorescence ratio (interference) in assay [3] is 1 (inactive). Further, the remaining activity in assay [4] is 117% (inactive). Also, the results for the fold change in assay [5] (stronger effect = lower value) and in assay [5] (setting [8]) were 0.937 (inactive) and 1.39, respectively. In addition, the cell count worked out at 9870 in assay [5] (setting [9]) and 10500 in assay [5] (setting [10]). In addition, the molecule was called inactive in assay [6]. For the same molecule, in assay [7], the z-score is 0.72 (inactive).

`NC(Cc1cc(O)c(O)cc1O)C(=O)O` (stereo not given): in assay [1], the period change was 0.12 h (inactive). For the same molecule, the inhibition in assay [2] is 22% (inactive). Moreover, the fluorescence ratio (interference) in assay [3] is 0.9 (inactive). Further, in assay [4], the remaining activity is 96.6% (inactive). The fold change was 1.05 (inactive) in assay [5] (stronger effect = lower value) and 0.814 in assay [5] (setting [8]). Also, the cell count in assay [5] (setting [9]) worked out at 9010; in assay [5] (setting [10]) it was 8570. In addition, the molecule was called inactive in assay [6]. Besides, the z-score in assay [7] was -0.345 (inactive).

`O=S1(=O)N(CCN2CC=C(c3c[nH]c4cc(F)ccc34)CC2)c2cccc3c2N1CCC3`: in assay [1], the period change was 0.13 h (inactive). In assay [2], the inhibition is 0% (inactive). Moreover, in assay [3], the fluorescence ratio (interference) was 1 (inactive). Moreover, the remaining activity in assay [4] was 123% (inactive). Besides, the fold change in assay [5] (stronger effect = lower value) is 1.01 (inactive); in assay [5] (setting [8]), 0.783. For the same molecule, the cell count in assay [5] (setting [9]) came out at 5470; in assay [5] (setting [10]) it was 5400. Moreover, the call in assay [6] was inactive. The z-score in assay [7] is -1.29 (inactive).

On to `CC(C)NC(C)Cc1ccc(I)cc1` (stereo not given), for which the period change in assay [1] was 0.04 h (inactive). Besides, in assay [2], the inhibition is -1% (inactive). The fluorescence ratio (interference) in assay [3] was 1 (inactive). Besides, in assay [4], the remaining activity was 108% (inactive). The fold change in assay [5] (stronger effect = lower value) was 1.08 (inactive); in assay [5] (setting [8]) it was 0.905. The cell count in assay [5] (setting [9]) worked out at 10800; in assay [5] (setting [10]) it was 10000. The result in assay [6] was inactive. Further, the z-score in assay [7] is -0.22 (inactive).

Take `CNc1ccc2oc(C[C@H]3O[C@@]4(CC[C@H]3C)O[C@H]([C@H](C)C(=O)c3ccc[nH]3)[C@H](C)C[C@H]4C)nc2c1C(=O)O`: the period change in assay [1] was -0.125 h (inactive). Besides, in assay [2], the inhibition was 1% (inactive). Moreover, the fluorescence ratio (interference) in assay [3] is 1 (inactive). In addition, the remaining activity in assay [4] is 119% (inactive). Besides, the fold change in assay [5] (stronger effect = lower value) is 0.828 (inactive); in assay [5] (setting [8]) it was 1.6. Also, the cell count in assay [5] (setting [9]) is 428; in assay [5] (setting [10]) it was 516. Also, in assay [6], the result was inactive. Also, the z-score in assay [7] was -1.52 (inactive).

In the case of `NNC(=O)c1ccc(O)cc1`, the period change in assay [1] is 0.115 h (inactive). In addition, the inhibition in assay [2] is 1% (inactive). In addition, the fluorescence ratio (interference) in assay [3] is 1.1 (inactive). Besides, the remaining activity in assay [4] is 109% (inactive). The values for the fold change in assay [5] (stronger effect = lower value) and in assay [5] (setting [8]) were 0.976 (inactive) and 1.57, respectively. The results for the cell count in assay [5] (setting [9]) and in assay [5] (setting [10]) were 9790 and 10000, respectively. The molecule was called inactive in assay [6]. In assay [7], the z-score is 0.275 (inactive).

For `CCCN(CCC)CCc1ccc(O)c(O)c1`, the period change in assay [1] was -0.225 h (inactive). The inhibition in assay [2] was 0% (inactive). In assay [3], the fluorescence ratio (interference) was 1 (inactive). Also, the remaining activity in assay [4] was 95.7% (inactive). In addition, the fold change in assay [5] (stronger effect = lower value) is 0.99 (inactive); in assay [5] (setting [8]), 0.931. Also, the cell count in assay [5] (setting [9]) is 10100; in assay [5] (setting [10]) it was 10200. Moreover, in assay [6], the molecule was classed as inactive. For the same molecule, the z-score in assay [7] was 0.465 (inactive).

Regarding `CNCCc1ccc(O)c(O)c1`, in assay [1], the period change was 0 h (inactive). The inhibition in assay [2] was -2% (inactive). The fluorescence ratio (interference) in assay [3] was 1 (inactive). Moreover, the remaining activity in assay [4] is 115% (inactive). Besides, the results for the fold change in assay [5] (stronger effect = lower value) and in assay [5] (setting [8]) were 1.01 (inactive) and 1.35, respectively. The values for the cell count in assay [5] (setting [9]) and in assay [5] (setting [10]) were 9960 and 9850, respectively. In addition, in assay [6], the call was inactive. Further, the z-score in assay [7] was -0.945 (inactive).

Take `NCC(CP(=O)(O)O)c1ccc(Cl)cc1` (stereo not given): the period change in assay [1] was 0.02 h (inactive). Also, the inhibition in assay [2] was -1% (inactive). Moreover, the fluorescence ratio (interference) in assay [3] is 1 (inactive). Besides, in assay [4], the remaining activity was 107% (inactive). Also, the fold change in assay [5] (stronger effect = lower value) is 1 (inactive); in assay [5] (setting [8]) it was 1.21. In addition, the cell count was 9470 in assay [5] (setting [9]) and 9430 in assay [5] (setting [10]). Also, in assay [6], the call was inactive. The z-score in assay [7] was 0.615 (inactive).

For `C[N+]1(C)C2CCC1CC(OC(=O)c1c[nH]c3ccccc13)C2` (stereo not given), in assay [1], the period change was -0.255 h (inactive). Also, in assay [2], the inhibition is 0% (inactive). The fluorescence ratio (interference) in assay [3] was 1 (inactive). Besides, the remaining activity in assay [4] was 94.3% (inactive). Moreover, the fold change in assay [5] (stronger effect = lower value) is 0.939 (inactive); in assay [5] (setting [8]), 1.36. Also, the cell count worked out at 9240 in assay [5] (setting [9]) and 9840 in assay [5] (setting [10]). Moreover, in assay [6], the result was inactive. For the same molecule, the z-score in assay [7] is 0.4 (inactive).

For `CCCn1c(=O)c2[nH]c(C3CCCC3)nc2n(CCCOC(=O)c2ccc(S(=O)(=O)F)cc2)c1=O`, the period change in assay [1] is -0.07 h (inactive). For the same molecule, the inhibition in assay [2] was -3% (inactive). In assay [3], the fluorescence ratio (interference) is 1 (inactive). Besides, the remaining activity in assay [4] is 102% (inactive). For the same molecule, the results for the fold change in assay [5] (stronger effect = lower value) and in assay [5] (setting [8]) were 0.972 (inactive) and 1.12, respectively. Also, the values for the cell count in assay [5] (setting [9]) and in assay [5] (setting [10]) were 6100 and 6280, respectively. Moreover, the molecule was classed as inactive in assay [6]. The z-score in assay [7] is -0.865 (inactive).

On to `Clc1cnc(Oc2ccc(Oc3ncc(Cl)cc3Cl)cc2)c(Cl)c1`, for which the period change in assay [1] is 0 h (inactive). In assay [2], the inhibition is -3% (inactive). Also, the fluorescence ratio (interference) in assay [3] was 1 (inactive). The remaining activity in assay [4] is 94.8% (inactive). Moreover, the fold change in assay [5] (stronger effect = lower value) was 0.984 (inactive); in assay [5] (setting [8]), 1.88. Further, the values for the cell count in assay [5] (setting [9]) and in assay [5] (setting [10]) were 9890 and 10000, respectively. Also, the result in assay [6] was inactive. For the same molecule, in assay [7], the z-score was 1.21 (inactive).

These data come from PubChem BioAssay.
